# Measurements from PubChem BioAssay AID463173 (ICCB-Longwood Screening Facility, Harvard Medical School, 2010).
# Out of some 52,000 compounds screened, about 4,300 (8.3%) were called active. The full list was thinned out, with actives kept by preference. Unmarked numbers belong to inactive results. Rule as the data show it: active = survival mostly below about 52% (no sharp cut-off); inactive = mostly above about 56%.
# System: DeltatarO mutant
# Experiment: growth inhibition of S. aureus wild type versus tarO mutant, primary screen, teichoic acid synthesis inhibitors, RN4220, OD600 (AID 463173)
# Conditions: OD600, 18 h, active compounds read low, screened at 18.75 µg/mL (by protocol)
row,Compound,survival
1,COCCOC(=O)c1c(-c2ccccc2)c(-c2ccccc2)nn(C)c1=O,65%
2,CCc1[nH]nc2c1C(c1ccc(F)c(Oc3ccccc3)c1)C(C#N)=C(N)O2 (stereo unspecified),80%
3,CSc1ccc(CCNC(=O)c2ccc3c(c2)nc2n3CCCCC2)cc1,82%
4,COc1ccc2c(Sc3ccc(Cl)cc3)c(C(=O)N3CCCCC3)[nH]c2c1,40% (active)
5,Cc1ccc(-c2nc3cccnc3s2)cc1NC(=O)Cc1ccccc1,99%
6,COc1ccccc1CCNC(=O)Cc1c(C)c2cc3c(C(C)(C)C)coc3c(C)c2oc1=O,101%
7,CCC(C(=O)Nc1ccccc1)n1nc(-c2cc(C)ccc2C)ccc1=O (stereo unspecified),37% (active)
8,COc1ccc(C(=O)CC2(O)C(=O)N(Cc3ccccc3)c3ccc(Br)cc32)cc1 (stereo unspecified),50%
9,Cc1cc(Cl)ccc1OCCSc1nnc(-c2cccs2)o1,37% (active)
10,CCc1ccc(-c2cn3c(n2)sc2cc(C(=O)NCCCc4ccccc4)ccc23)cc1,70%
11,CCOCCc1nn2c(=O)cc(COC(=O)c3ccccc3NC(=O)c3cccs3)nc2s1,58%
12,CSc1nn(Cc2ccc(F)cc2)c(N(C(C)=O)C(C)=O)c1S(=O)(=O)c1ccccc1,74%
13,Cc1ccc(S(=O)(=O)NC(C)(C)CN2CCCCC2)cc1,96%
14,CCOc1ccccc1NC(=O)CSc1nnc(CC)c(CC)n1,73%
15,COc1ccc(CCNC(=O)c2ccc3c(c2)N(Cc2cc(C)ccc2C)C(=O)c2ccccc2S3=O)cc1OC (stereo unspecified),70%
16,COc1ccc(S(=O)(=O)N2CCCN(CC(=O)Nc3ccc(OC)cc3OC)CC2)cc1,72%
17,N=c1n(CCN2CCCCC2)c2ccccc2n1CC(O)COc1ccccc1 (stereo unspecified),163%
18,O=C(NCCCN1CCCCCC1)c1ccc2c(c1)sc1nc(-c3ccccc3)cn12,44% (active)
19,Cc1ccc(CNC(=O)c2cc3c(=O)n4cccc(C)c4nc3s2)cc1,54% (active)

row,Compound,survival
1,CCCCCn1c(C(C)NC(=O)c2ccccc2)nc2ccccc21 (stereo unspecified),81%
2,CCN1C(=O)CC(C(=O)NC)SC1=Nc1cc(Cl)c(O)c(Cl)c1 (stereo unspecified),75%
3,Cc1cccc(C)c1NS(=O)(=O)c1ccc(NS(=O)(=O)c2ccc3c(c2)OCCO3)cc1,110%
4,Cc1ccc(S(=O)(=O)c2nc(S(=O)(=O)c3ccc(C)cc3)c(NCCCOC(C)C)s2)cc1,75%
5,O=C(CCSCc1cnn(-c2ccccc2)c1-n1cccc1)NCc1ccccc1Cl,54% (active)
6,Cn1nnnc1SCCCNCc1ccccc1OCc1ccccc1F,72%
7,COc1ccc(OCCSc2nc3ccccc3n2CC(=O)N2CCOCC2)cc1,51%
8,COc1ccc(CNC(=O)C2CCN(S(=O)(=O)c3cccc(-c4noc(C)n4)c3)CC2)cc1,92%
9,O=C(Nc1ccccc1)NC1(C(=O)NCc2ccc3c(c2)OCO3)CCCCC1,6% (active)
10,Cc1cc(F)ccc1Nc1nc2ccc(Cl)cc2n2cnnc12,90%
11,CCC1CN(C(=O)NCc2ccc(F)cc2)c2cc(C)ccc2O1 (stereo unspecified),52%
12,C/C(Cc1ccccc1)=N\NC(=O)c1cc(C(C)(C)C)[nH]n1,101%
13,O=C1CC(c2ccccc2)Cc2[nH]c(=O)c(-c3nc(-c4ccc(F)cc4)cs3)cc21 (stereo unspecified),154%
14,CCC(C)NC(=O)c1ccc2c(c1)N(Cc1ccccc1)C(=O)c1ccccc1S2 (stereo unspecified),92%
15,COCCNC(=O)CCn1nc(-c2ccc(Cl)cc2)c2ccccc2c1=O,77%
16,CCOc1ccc(NC(=O)C2CCN(C(=O)N3CC(C)Oc4ccc(Cl)cc43)CC2)cc1 (stereo unspecified),100%
17,COc1ccc(C(=O)Nc2nc3c(s2)CCc2cc(OC)ccc2-3)cc1,35% (active)
18,Cc1cccc(CSc2nc3c(c(=O)[nH]2)C(c2cccc(O)c2)CC(=O)N3)c1 (stereo unspecified),110%
19,Cc1ccc2nc(/C(C#N)=C/c3ccccc3F)[nH]c2c1,31% (active)

row,Compound,survival
1,Cc1cc2nc(-c3ccc(Br)cc3)cc(C(F)(F)F)n2n1,37% (active)
2,CN1CCN(c2ncc3c(n2)CCN(Cc2ccccc2Cl)C3)CC1,79%
3,CCOC(=O)c1ccccc1NC(=O)Cn1c(=O)n(-c2cccc(C)c2)c(=O)c2c1c1cc(C)ccc1n2C,68%
4,CC(=O)c1ccc(NC(=O)COc2ccccc2-c2nc(-c3ccccc3)no2)cc1,48%
5,CCOCCn1ccc2c(OCC(=O)Nc3cccc(F)c3)cccc2c1=O,91%
6,CCc1ccc(CNC(=O)c2ccc(CS(=O)(=O)Cc3ccccc3C)o2)cc1,79%
7,COc1ccc(OC(=O)c2ccc3snnc3c2)cc1,86%
8,Cc1cccc(N2CCN(C(=O)C3CCCN(C(=O)c4cc5sccc5n4C)C3)CC2)c1C (stereo unspecified),53% (active)
9,O=C(CSc1nc(-c2ccccc2)nc2c1CCCC2)c1ccc(Cl)cc1,76%
10,COc1ccc(CNC(=O)CN2C(=O)COc3ccccc32)c(OC)c1,89%
11,CC(C)CC(=O)Nc1nc2c(s1)CC(C(C)(C)C)CC2 (stereo unspecified),102%
12,Cc1ccc(-c2cnc(NCc3ccc(C(F)(F)F)cc3)n2C)cc1,-5% (active)
13,Cc1ccc(Nc2nnc(-c3ccc(C)c(S(=O)(=O)N4CCN(C)CC4)c3)c3ccccc23)cc1,80%
14,Cn1c(=O)n(C)c2cc(N3CCOCC3)c(NS(=O)(=O)c3ccc(Cl)cc3)cc21,75%
15,CCOC(=O)c1cc2c(=O)n3ccccc3nc2n(C(C)C)c1=NC(=O)c1c(-c2c(F)cccc2Cl)noc1C,151%
16,CC1(C)Cc2ccccc2C(=NCCC(=O)O)N1,79%
17,CCOC(=O)c1cc2c(=O)n3ccccc3nc2n(Cc2ccco2)c1=NC(=O)c1cccc(C)c1,33% (active)
18,Cc1ccc(OCCn2cc(C(=O)c3cccs3)c3ccccc32)cc1,69%
